This is a sample that favours compounds with a hit; in the whole collection about 0.92% have one here.
Rv3671c protease – Rv3671c serine protease inhibitors, primary screen, biochemical, fluorescence polarization, M. tuberculosis H37Rv. P9WHR9. inhibition, % at 5.96 µM. actives 0.048% (n = 320,000). AID 2606, 2010; in the data active = inhibition above about 38%;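 also: extracellular domain of Rv3671c used as enzyme; 0% = enzyme with DMSO and 100% = no enzyme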
Target sequence (P9WHR9 whole entry, looked up, the tested form may be a part): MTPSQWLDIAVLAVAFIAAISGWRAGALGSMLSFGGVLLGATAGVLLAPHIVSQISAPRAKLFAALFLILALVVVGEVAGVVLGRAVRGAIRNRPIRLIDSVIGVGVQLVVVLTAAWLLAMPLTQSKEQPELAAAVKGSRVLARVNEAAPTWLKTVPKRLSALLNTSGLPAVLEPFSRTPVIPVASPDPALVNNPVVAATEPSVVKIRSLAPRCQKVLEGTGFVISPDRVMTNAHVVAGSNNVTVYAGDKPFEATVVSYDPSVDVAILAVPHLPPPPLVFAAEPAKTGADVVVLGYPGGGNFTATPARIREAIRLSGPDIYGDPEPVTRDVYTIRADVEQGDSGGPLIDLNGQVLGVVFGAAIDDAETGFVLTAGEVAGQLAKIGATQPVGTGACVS
RecA splice inh – Mtb RecA intein splicing inhibitors, primary screen, biochemical, fluorescence, HTS; inhibition, % (test concentration not listed); actives 0.75% (n = 290,000); cell-free RecA intein splicing; Protein RecA (Mycobacterium tuberculosis (strain ATCC 25618 / H37Rv)), P9WHJ3; in the data active = inhibition above about 30%; inconclusive = no clear call, values can overlap the other calls;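 also: 0% = vehicle wells and 100% = reference inhibitor control wells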
UGM FP inh – M. tuberculosis UGM enzyme inhibitors, primary screen, biochemical, fluorescence polarization, single point; UDP-galactopyranose mutase (Mycobacterium tuberculosis (strain ATCC 25618 / H37Rv)), …; purified UGM, fluorescence polarization probe displacement; inhibition, % at 10 µM; actives 0.06% (n = 320,000); AID 504406, 2011; in the data active = inhibition above about 10%, passing the limit was not always enough; inconclusive = no clear call, values can overlap the other calls
Mtb hypoxia rep – PubChem AID 1159583; M. tuberculosis hypoxia-regulated fluorescent reporter, fluorescence; actives 0.1% (n = 300,000); fluorescence inhibition, % (concentration not given with the values); in the data active = fluorescence inhibition mostly above about 23%, no sharp cut-off; inactive = mostly below about 17%
Mtb betalactam – beta-lactam sensitization of Mtb H37Rv, H37Rv | inhibition, % at 25 µM | AID 434955, 2010 | actives 0.27% (n = 330,000) | M. tuberculosis H37Rv growth with meropenem, percent inhibition;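 also: growth measured after seven days incubation then overnight dye step; 0% = bacteria only wells and 100% = bacteria with antibiotic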
FadD28 FP inh – inhibitors of FadD28 bisubstrate probe binding, primary screen, biochemical, fluorescence polarization, single point. Mycobacterium tuberculosis FadD28 fatty-acid-AMP ligase. actives 0.22% (n = 360,000). inhibition, % at 12.5 µM; in the data active = inhibition above about 8.5%, passing the limit was not always enough; inconclusive = no clear call, values can overlap the other calls
GFP chromophore – counter-screen: blocks GFP chromophore formation, dose response, counter-screen, biochemical, fluorescence, homogeneous; actives 83% (n = 2,100); EC50, µM; shares compounds with RecA splice inh; cell-free GFP chromophore formation
* hit, by the source's call; u = inconclusive; x = no result given. Unless noted, no rule for the calls is given here.

SMILES	Rv3671c protease	RecA splice inh	UGM FP inh	Mtb hypoxia rep	Mtb betalactam	FadD28 FP inh	GFP chromophore
N#CC1=C(N)Oc2n[nH]c(-c3cccs3)c2C1c1cccs1 (stereo not drawn)	-6.8	79.3*	0.2	13.9	5.7	-1.7	10.7*
CC(=O)c1cccc(-c2ccc3c(=O)[nH]c(Nc4ccccc4)cc3c2)c1	-119.2	93.8*	-1.8	6.0	1.8	-2.1	8.56*
Cc1cc(NC(=O)c2cc(-c3cccs3)on2)no1	2.1	-3.5	1.6	1.8	-9.5	-2.5	x
Cc1ccc(C)c(-c2ccc(=O)n(Cc3ccc(F)cc3Cl)n2)c1	0.9	22.0	0.3	6.5	8.8	-3.7	x
CCOc1ccc(-c2[nH]nc3c2C(c2ccc(O)cc2)C(C#N)=C(N)O3)cc1 (stereo not drawn)	-10.2	62.5*	1.1	2.0	-1.9	-4.6	14.7*
COC(=O)Cn1cc(C=C2C(=O)NC(=O)NC2=O)c2ccccc21	-16.5	-3.6	-0.4	x	-5.4	-0.5	x
COc1ccc(C=C2SC(=S)N(CCCC(=O)Nc3ccc(C(=O)O)c(O)c3)C2=O)cc1OC	x	x	x	x	x	-1.6	x
N#Cc1ccc(-n2c(-c3ccccc3)nnc2-c2ccccc2)cc1C#N	-5.2	49.7*	-1.9	4.4	4.8	-3.0	17.4*
O=c1[nH]c(CCl)nc2cc(-c3ccc(F)cc3)sc12	-19.5	36.3*	0.6	x	99.7	-3.8	30.7*
Nc1ccc(N2CCOCC2)c2nonc12	-103.9	94.9*	0.1	4.7	0.3	-3.6	23.5*
O=C1C(Nc2ccc(O)cc2)=C/C(=N/S(=O)(=O)c2cccs2)c2ccccc21	x	96.5*	x	x	x	3.3	0.192*
CCOC(=O)CN1C(=O)S/C(=C\c2ccc(-c3cccc(C(=O)O)c3C)o2)C1=O	1.9	-42.0	1.4	14.3	19.3	-3.2	x
CCCCc1ccc(NC(=O)CSCc2cc(=O)[nH][nH]2)cc1	-8.0	64.2*	1.6	4.1	69.6	-1.6	17.3*
CC(=O)N(C1=C(N2CCOCC2)C(=O)c2ccccc2C1=O)c1ccc(C(=O)O)cc1	-53.1	61.4*	1.8	15.8	23.1	-0.1	19.8*
CCCCn1c(N)c(N(CC(C)C)C(=O)c2ccc(F)c(S(=O)(=O)N3CCOCC3)c2)c(=O)[nH]c1=O	-2.7	-3.2	-2.0	-0.2	-1.4	-2.5	x
O=C(CN1C(=O)S/C(=C/C=C/c2ccccc2)C1=O)Nc1ccc(C(=O)O)cc1	-19.4	20.9	0.5	8.9	1.0	-5.1	x
CCCCOC(=O)n1ccc(C(=O)Nc2ccccc2OC)n1	16.4	1.8	0.8	16.7	-5.7	-2.4	x
N#CC1=C(N)Oc2n[nH]c(-c3ccccc3)c2C1c1ccncc1 (stereo not drawn)	2.9	64.6*	2.6	14.0	8.0	-5.0	26.7*
O=C(CSCc1cc(=O)[nH][nH]1)Nc1ccc(F)cc1	-11.5	84.5*	-0.2	-1.0	-0.2	-2.7	12.4*
COc1ccc(OC)c(Nc2cc3ccccc3c(=O)[nH]2)c1	-122.4	82.9*	4.9	2.2	0.8	-0.2	1.85*
CCOC(=O)c1c(C)[nH]c(C(=O)OCC(=O)Nc2sc(C(=O)N(C)C)c(C)c2C(=O)OCC)c1C	-12.3	-1.0	0.0	3.9	-0.2	-1.9	x
Cc1ccc(NC2=C/C(=N\S(=O)(=O)c3cccs3)c3ccccc3C2=O)c(C)c1	-117.3	41.4*	-3.5	4.8	100.2	-1.2	0.311*
Cn1c(-c2ccccc2)cnc1NCc1ccc(-c2ccccc2)cc1	1.2	15.8	-0.8	-6.6	99.6	-1.3	x
COc1ncc(-c2cccc3nccn23)c(OC)n1	x	x	x	x	x	-0.4	x
N#CC1=C(N)Oc2n[nH]c(-c3cccs3)c2C1c1ccccc1C(=O)O (stereo not drawn)	-19.5	76.1*	-1.5	4.1	-6.2	-0.7	12.2*
SMILES	Rv3671c protease	RecA splice inh	UGM FP inh	Mtb hypoxia rep	Mtb betalactam	FadD28 FP inh	GFP chromophore
O=C(CN1C(=O)/C(=C2/SC(=S)N(CCS(=O)(=O)O)C2=O)c2ccccc21)Nc1cccc(C(F)(F)F)c1	-5.9	x	0.1	15.9	5.0	-2.6	x
Nc1ccc2c(c1)C(=O)c1ccccc1-2	2.3	1.5	-1.6	7.0	97.1	-3.6	x
O=C(COc1ccccc1F)N/N=C1\CCCc2ccccc21	-1.6	1.6	1.1	x	-1.1	-3.0	x
COc1ccc(C2CC(c3cccs3)=NN2C(=O)CCl)cc1OC (stereo not drawn)	4.6	76.6*	-0.3	x	99.2	0.3	4.45*
Cc1[nH]nc2c1C(C(C)C)C(C#N)=C(N)O2 (stereo not drawn)	-3.9	x	0.9	5.3	-18.2	-0.3	x
CCCCn1c(NC(=O)c2ccc(Br)o2)c(S(=O)(=O)c2ccccc2)c2nc3ccccc3nc21	-25.9	90.1*	1.3	-1.7	-6.6	2.0	u
COc1cc(NC(C)CCCN)c2ncccc2c1Oc1ccccc1 (stereo not drawn)	-14.7	35.9*	x	3.0	3.1	-2.3	33.5*
CCc1cccc2c(C(=O)CSc3nncn3-c3ccccc3OC)c[nH]c12	-1.4	0.4	-2.9	-2.5	u	-1.7	x
O=c1cc(N=Nc2ccc(Cl)cc2)[nH]c(=O)[nH]1	-8.6	88.2*	1.5	17.1	100.2	1.8	u
CC1(C)N=C(SCC(=O)Nc2ccc(Cl)cc2)C(c2ccccc2)=N1	-9.1	x	1.9	3.9	1.6	-1.8	x
CCc1ccc(NC(=O)CSc2ccc(-c3sc(C)nc3C)nn2)cc1	-4.8	82.3*	3.3	14.0	10.4	-4.9	>38
COc1ccc(OCC(=O)N2CCN(S(=O)(=O)c3ccc(Cl)s3)CC2)cc1	-3.5	x	3.2	4.4	4.5	0.0	x
Nc1ccc2c(c1)C(=O)C(=O)c1ccccc1-2	-122.1	97.2*	0.6	x	100.2	6.0	5.15*
O=C(CN1C(=O)S/C(=C\C=C\c2ccccc2)C1=O)Nc1ccc(C(=O)O)cc1	-67.6	35.3*	1.4	10.9	0.9	-5.8	>38
CC(=O)Nc1ccccc1NC(=O)C/C(C)=N/NC(=O)C(=O)N1CCCCC1	-5.1	85.0*	-0.6	x	5.2	1.3	10.1*
CCOC(=O)c1[nH]c(=O)c2ccccc2c1O	-18.3	56.0*	-1.6	2.4	1.6	-2.6	26.4*
CCCCn1c(NS(=O)(=O)c2ccccc2)c(S(=O)(=O)c2ccc(C)cc2)c2nc3ccccc3nc21	-209.2	75.9*	-0.3	-4.6	-1.2	u	u
Cc1ccc(NC(=O)N2CCCC2C(=O)Nc2c(C)cc(C)cc2C)cc1 (stereo not drawn)	1.2	1.4	-0.3	12.0	-4.7	-4.3	x
Cc1ccc(NC(=O)c2ccc(-c3cc(Cl)ccc3Cl)o2)c(C)c1	x	x	x	x	x	-8.7	x

Assay outcomes: PubChem BioAssay, several laboratories
